# Reference: PubChem BioAssay (NCI)
# Compounds without any hit were thinned out: in the full panel of roughly 83,000, 20% have a hit.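 Single-concentration screen, 48 h exposure, 96-well plates. Endpoint: percent growth. Below 10 = active.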 A number with no mark means an inactive call. Calls of active or inactive are those of the source.
# Key:
# Assay in all cases: NCI-60 one-dose screen, 48 h (100 = growth as untreated, 0 = no growth, -100 = all killed)
# Details in all cases: 10 µM unless noted
# NCI-H23 lung = test system: NCI-H23 lung
# NCI-H226 lung = test system: NCI-H226 lung
# NCI-H322M lung = test system: NCI-H322M lung
# HOP-62 NSCLC = test system: HOP-62 NSCLC
# HOP-92 NSCLC = test system: HOP-92 NSCLC
# NCI-H522 lung = test system: NCI-H522 lung
# A549/ATCC NSCLC = test system: A549/ATCC NSCLC
# 786-0 renal = test system: 786-0 renal
# COLO 205 colon = test system: COLO 205 colon
# DU-145 prostate = test system: DU-145 prostate
# K-562 leukemia = test system: K-562 leukemia
# MALME-3M melanoma = test system: MALME-3M melanoma
# MDA-MB-231 breast = test system: MDA-MB-231 breast
# RXF 393 renal = test system: RXF 393 renal
# SF-268 CNS = test system: SF-268 CNS
# SF-295 CNS = test system: SF-295 CNS
# SF-539 CNS = test system: SF-539 CNS
# UACC-257 melanoma = test system: UACC-257 melanoma
# M14 melanoma = test system: M14 melanoma
# NCI-H460 lung = test system: NCI-H460 lung
SMILES,growth (NCI-H23 lung),growth (NCI-H226 lung),growth (NCI-H322M lung),growth (HOP-62 NSCLC),growth (HOP-92 NSCLC),growth (NCI-H522 lung),growth (A549/ATCC NSCLC),growth (786-0 renal),growth (COLO 205 colon),growth (DU-145 prostate),growth (K-562 leukemia),growth (MALME-3M melanoma),growth (MDA-MB-231 breast),growth (RXF 393 renal),growth (SF-268 CNS),growth (SF-295 CNS),growth (SF-539 CNS),growth (UACC-257 melanoma),growth (M14 melanoma),growth (NCI-H460 lung) [%]
CCOC(=O)c1cnn(-c2nc(-c3ccc(F)cc3)c(C#N)c(N3CCOCC3)n2)c1N,103%,92.1%,105%,111%,98.7%,90.6%,93.9%,82.5%,107%,102%,91.8%,107%,107%,122%,98.7%,101%,97.2%,106%,106%,–
COc1ccc2[nH]c(=O)c(/C=C/C(=O)/C=C/c3ccc(O)c(OC)c3)cc2c1,5.43% (active),36.8%,78.8%,85%,98.3%,29%,22.6%,-42.7% (active),29.6%,8.26% (active),4.67% (active),52.8%,18.3%,-76.7% (active),9.98% (active),17.5%,8.47% (active),40.3%,-32.4% (active),–
CC[C@H](Nc1ncnc2nc[nH]c12)c1nc2cccc(CC(=O)c3ccc(C(=O)NO)cc3)c2c(=O)n1-c1ccccc1,94.1%,84.9%,90.4%,83.2%,72.6%,51.4%,88.4%,98.9%,95.4%,101%,85.9%,56.2%,99.9%,83.5%,83%,97.9%,78.5%,53.5%,92.5%,–
C=C1C(=O)O[C@H]2[C@H]1CC/C(C=Nc1c(N)cc(C(F)(F)F)cc1Br)=C\CC[C@@]1(C)O[C@@H]21,30%,38.3%,77.8%,52%,-15.5% (active),-68% (active),58%,-41.8% (active),-52.1% (active),19.3%,-8.9% (active),-8.38% (active),-16% (active),-63.4% (active),27.6%,83.3%,18.6%,34%,-46.3% (active),–
O=c1c2ccccc2oc2ccc(OCCCCCN3CCCCCC3)cc12,–,91.4%,85.9%,92.5%,94.1%,69.9%,71.9%,78.5%,43.6%,94.1%,21.3%,40.2%,77.6%,58.6%,79%,87.8%,79.4%,2.91% (active),31.5%,78.9
COCCc1n(Cc2ccc3ccccc3c2)c2ccccc2[n+]1Cc1ccc2ccccc2c1,-24.3% (active),-7.12% (active),5.25% (active),-19.1% (active),-53.1% (active),-54.4% (active),4.72% (active),-94.3% (active),-71% (active),2.65% (active),-67.8% (active),-69.5% (active),-74.7% (active),-44.3% (active),-58.4% (active),-32.7% (active),-8.99% (active),-29.3% (active),-72.2% (active),–
COc1ccc2nc(-c3ccc(Cl)cc3)cc(C(=O)N3N=C(c4ccc(N)cc4)CC3c3ccccc3)c2c1 (configuration not stated),62%,63.8%,54%,42.5%,58.9%,34.7%,46.9%,31.8%,42.3%,55%,17.5%,62.5%,83.8%,35.3%,48.3%,24.2%,43.4%,67.1%,38.9%,–
CN(C)CSc1nc2ccccc2s1,92.9%,95.1%,94.8%,88%,78.7%,91.5%,101%,95.4%,91.6%,105%,119%,86.7%,91.7%,106%,101%,92.8%,94.2%,113%,88.8%,–
